Inconclusive results are not listed. Entries that show only a call come without a potency. Active and inactive are the calls of the source. Unless noted, calls follow the shape of the dose curve; as a rule, active = well fitted curve in the direction sought with a large enough effect in the repeat runs; inconclusive = weak or mixed curves; inactive = no such curve, though single readings can be large; an effect the other way counts as inactive or inconclusive.

The target in one assay is Androgen receptor (Homo sapiens) (UniProt P10275). The experiment in a line: qHTS assay to identify small molecule antagonists of the androgen receptor (AR) signaling pathway (AID 743035; active = well fitted inhibition curve with a large enough effect in the signal ratio in the repeat runs, not every such curve was filed as active; the % refers to the signal ratio). The following applies: HEK293 AR-UAS-bla, R1881-stimulated, beta-lactamase FRET, 16 h; series mostly up to 58.5 µM. Summed up: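 R1881 agonist challenge of a HEK293 UAS-beta-lactamase AR reporter line in the presence of compound (16 h, 37C); signal taken as FRET fluorescence after 2 h with LiveBLAzer B/G substrate at room temperature.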
Androgen receptor (Homo sapiens), sequence (P10275 whole entry, looked up): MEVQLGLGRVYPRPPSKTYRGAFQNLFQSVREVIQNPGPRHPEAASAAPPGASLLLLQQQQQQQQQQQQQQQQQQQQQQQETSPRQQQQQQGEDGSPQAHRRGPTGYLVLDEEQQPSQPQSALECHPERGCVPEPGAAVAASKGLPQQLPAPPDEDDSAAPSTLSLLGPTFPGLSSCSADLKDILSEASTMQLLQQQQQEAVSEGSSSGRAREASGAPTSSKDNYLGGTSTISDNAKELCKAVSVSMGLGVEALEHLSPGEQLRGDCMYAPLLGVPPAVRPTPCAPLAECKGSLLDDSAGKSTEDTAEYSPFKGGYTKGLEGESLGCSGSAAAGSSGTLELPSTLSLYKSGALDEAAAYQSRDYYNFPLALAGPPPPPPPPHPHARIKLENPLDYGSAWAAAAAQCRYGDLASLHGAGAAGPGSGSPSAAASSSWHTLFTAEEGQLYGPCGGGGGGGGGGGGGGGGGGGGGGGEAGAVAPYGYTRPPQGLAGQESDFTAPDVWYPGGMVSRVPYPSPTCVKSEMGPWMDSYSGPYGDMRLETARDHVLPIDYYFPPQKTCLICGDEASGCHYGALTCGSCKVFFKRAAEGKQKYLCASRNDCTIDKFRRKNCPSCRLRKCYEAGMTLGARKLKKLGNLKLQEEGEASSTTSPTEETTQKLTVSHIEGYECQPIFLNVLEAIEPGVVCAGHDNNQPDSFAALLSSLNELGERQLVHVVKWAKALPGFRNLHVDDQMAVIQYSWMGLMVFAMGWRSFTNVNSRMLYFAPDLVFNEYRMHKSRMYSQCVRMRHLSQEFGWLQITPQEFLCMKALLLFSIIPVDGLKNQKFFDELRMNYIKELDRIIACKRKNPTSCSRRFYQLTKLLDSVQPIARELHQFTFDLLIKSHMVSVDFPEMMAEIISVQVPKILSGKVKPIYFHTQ
In general terms: Quantitative high-throughput screening tests each substance at several concentrations.
Take `O=c1ccc(=O)[nH][nH]1`: the Potency result was “inactive”.

Consider `O=C(NC(=O)c1c(F)cccc1F)Nc1cc(Cl)c(OC(F)(F)C(F)C(F)(F)F)cc1Cl` (centres undefined), for which the Potency entry is “inactive”.

`Cc1[nH]c(=O)n(C(C)(C)C)c(=O)c1Cl`: the Potency entry is “inactive”.

Consider `CCN(CC)c1ccccc1`, for which the Potency entry was “inactive”.

The target is the same in the next assay. The assay is described as follows: qHTS assay to identify small molecule agonists of the androgen receptor (AR) signaling pathway (AID 743036; active = well fitted activation curve with a large enough effect in the signal ratio in the repeat runs, with a control signal flat, not every such curve was filed as active; the % refers to the signal ratio). The conditions noted are these: HEK293 AR-UAS-bla GripTite, beta-lactamase FRET ratio, 16 h; series mostly up to 62.4 µM. The gist of the method: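 Reporter line: GeneBLAzer AR-UAS-bla-GripTite (HEK293). Steps: plate cells, 4 h rest, add compounds, 16 h at 37C, add LiveBLAzer B/G substrate, 2 h at RT, read fluorescence.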
Consider `CCNc1nc(NC(C)C)nc(SC)n1`, for which the result was inactive.

For the molecule `O=c1ccc(=O)[nH][nH]1`, the result was inactive.

With `O=C(NC(=O)c1c(F)cccc1F)Nc1cc(Cl)c(OC(F)(F)C(F)C(F)(F)F)cc1Cl` (centres undefined), the result was inactive.

On to `Cc1[nH]c(=O)n(C(C)(C)C)c(=O)c1Cl`, for which the outcome was inactive.

As to `CCN(CC)c1ccccc1`, the result was inactive.

A further assay has the same target. The experiment in a line: qHTS assay to identify small molecule agonists of the androgen receptor (AR) signaling pathway using the MDA cell line (AID 743040; also: nearly all actives have a fitted effect of over 20% in size). The conditions noted are these: MDA-kb2 AR-luc cells, MMTV luciferase, 16 h; series mostly up to 70.3 µM. Summed up: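 Cell-based luciferase reporter: MDA-kb2, MMTV promoter (AR + GR response elements). 16 h compound exposure at 37C; ONE-Glo, 30 min RT, luminescence.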
Take `CCNc1nc(NC(C)C)nc(SC)n1`: the call was inactive.

For `O=c1ccc(=O)[nH][nH]1`, the molecule was called inactive.

Turning to `O=C(NC(=O)c1c(F)cccc1F)Nc1cc(Cl)c(OC(F)(F)C(F)C(F)(F)F)cc1Cl` (centres undefined), the outcome was inactive.

Consider `Cc1[nH]c(=O)n(C(C)(C)C)c(=O)c1Cl`, for which the molecule was called inactive.

`CCN(CC)c1ccccc1`: the molecule was called inactive.

Test system in a further assay: not listed separately
The assay is described as follows: qHTS assay to identify small molecule antagonists of the androgen receptor (AR) signaling pathway using the MDA cell line - cell viability counter screen (AID 743041; also: nearly all actives have a fitted effect of over 45% in size). The following applies: MDA-kb2 viability, CellTiter-Fluor, 16 h, cells co-treated with R1881 androgen agonist; series mostly up to 70.3 µM. The gist of the method:
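In this qHTS counter assay, fluorescence intensity after CellTiter-Fluor addition indicated viability of MDA-kb2 AR-luc cells given compounds and R1881 for 16 h at 37C.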
Turning to `ClCCBr`, the result was inactive.

In the case of `CCNc1nc(NC(C)C)nc(SC)n1`, the result was inactive.

Consider `CC(Oc1ccc(Cl)cc1Cl)C(=O)O` (centres undefined), for which the result was inactive.

`CCC[CH2][Sn]([Cl])([Cl])[Cl]`: the result was inactive.

Turning to `CN(N=O)c1ccccc1`, the result was inactive.

`O=c1ccc(=O)[nH][nH]1`: the result was inactive.

With `Nc1c(Cl)c(Cl)nc(C(=O)O)c1Cl`, the result was inactive.

Regarding `CC(C)(Cl)Cl`, the outcome was inactive.

Take `CC(C)(C)OOC(=O)c1ccccc1`: the result was inactive.

On to `CCCCCOC(=O)c1ccccc1C(=O)OCCCCC`, for which the result was inactive.

For `O=[N+]([O-])c1ccccc1`, the result was inactive.

Turning to `O=NN1CCCCCCC1`, the outcome was inactive.

For `c1ccc(OP(Oc2ccccc2)Oc2ccccc2)cc1`, the outcome was inactive.

For the molecule `CCCCOC(=O)c1ccccc1C(=O)OCCCC`, the outcome was inactive.

In the case of `Nc1ccc(Cc2ccc(N)cc2)cc1`, the outcome was inactive.

Consider `COC(=O)c1ccccc1C(=O)OC`, for which the result was inactive.

On to `NCCc1ccc(O)cc1`, for which the result was inactive.

Turning to `C#CCN(C)[C@H](C)Cc1ccccc1`, the outcome was inactive.

With `CC(C)OC(=O)Nc1ccccc1`, the result was inactive.

As to `CC(C)OC(=O)Nc1cccc(Cl)c1`, the result was inactive.

For the molecule `O=C(NC(=O)c1c(F)cccc1F)Nc1cc(Cl)c(OC(F)(F)C(F)C(F)(F)F)cc1Cl` (centres undefined), the outcome was inactive.

Consider `Oc1ccccc1Cl`, for which the outcome was inactive.

As for `Cc1ccccc1O`, the outcome was inactive.

For `CCc1cccc(C)c1N(C(=O)CCl)C(C)COC` (centres undefined), the result was inactive.

On to `CC(C)C1(C)N=C(c2nc3ccccc3cc2C(=O)O)NC1=O` (centres undefined), for which the outcome was inactive.

On to `C1CC2OC2CC1C1CO1` (centres undefined), for which the outcome was inactive.

In the case of `Cc1[nH]c(=O)n(C(C)(C)C)c(=O)c1Cl`, the result was inactive.

On to `CCN(CC)c1ccccc1`, for which the result was inactive.

As for `CCC12COCN1COC2`, the result was inactive.

For the molecule `c1ccc2c(c1)oc1ccccc12`, the result was inactive.

As to `COc1ccc2c3c1O[C@H]1[C@@H](O)C=C[C@H]4[C@@H](C2)N(C)CC[C@@]341`, the outcome was inactive.

Regarding `BrCCBr`, the result was inactive.

In the case of `CC(C)N1C(=O)c2ccccc2NS1(=O)=O`, the result was inactive.

With `CC(C)(C)OOC(C)(C)C`, the outcome was inactive.

With `O=Cc1cccc(Oc2ccccc2)c1`, the outcome was inactive.

Take `Cc1cc(-c2cc(C)c(N)c(C)c2)cc(C)c1N`: the result was inactive.

For the next assay, the target named is Androgen receptor (Homo sapiens) (UniProt P10275). The experiment in a line: qHTS assay to identify small molecule antagonists of the androgen receptor (AR) signaling pathway using the MDA cell line (AID 743042; also: nearly all actives have a fitted effect of over 55% in size). The conditions noted are these: MDA-kb2 AR-luc, MMTV luciferase, R1881 antagonist, 16 h; series mostly up to 70.3 µM. Summed up:
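MDA-kb2 cells (human breast carcinoma, stably carrying an MMTV-luciferase reporter responsive to AR and GR) were plated at 3,000 cells/well and preincubated 5 hr at 37C, then given compound plus R1881 agonist for 16 h. ONE-Glo luminescence was read.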
Take `CCNc1nc(NC(C)C)nc(SC)n1`: the call was inactive.

For the molecule `O=c1ccc(=O)[nH][nH]1`, the result was inactive.

Regarding `Cc1[nH]c(=O)n(C(C)(C)C)c(=O)c1Cl`, the result was inactive.

Regarding `CCN(CC)c1ccccc1`, the molecule was called inactive.

(Values after PubChem BioAssay (Tox21).)
